Screening results: PubChem BioAssay, National Center for Advancing Translational Sciences (NCATS)
An excerpt weighted towards active compounds, which were near 2.4% of everything screened.
D2 ag-1: D2 dopamine receptor (human) agonism. P14416. HEK293 T-REx D2 cells, calcium flux agonist mode. activation, % at 2 µM. 340,000 compounds, 0.53% hits;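 active = activation over 3 SD above normal in the single-dose calcium agonist read, cut at about 30% in these data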; also: 0% is about no effect
Target sequence (P14416 whole entry, looked up): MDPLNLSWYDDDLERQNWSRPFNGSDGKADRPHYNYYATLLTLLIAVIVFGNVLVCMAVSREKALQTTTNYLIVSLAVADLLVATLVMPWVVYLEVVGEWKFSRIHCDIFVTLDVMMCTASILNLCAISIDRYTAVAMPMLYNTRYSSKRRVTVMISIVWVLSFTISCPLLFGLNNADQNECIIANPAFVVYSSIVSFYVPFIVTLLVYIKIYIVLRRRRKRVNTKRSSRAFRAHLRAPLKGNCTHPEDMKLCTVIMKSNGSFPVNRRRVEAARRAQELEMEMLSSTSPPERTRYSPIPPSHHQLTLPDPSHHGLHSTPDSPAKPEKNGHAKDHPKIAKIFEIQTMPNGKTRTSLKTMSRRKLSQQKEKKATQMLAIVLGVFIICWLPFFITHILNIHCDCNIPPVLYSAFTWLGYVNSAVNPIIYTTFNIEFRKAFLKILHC
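Tetracycline-induced HEK293 Trex cells with D2 receptor force-coupled to calcium signaling, plated overnight at 30 C and loaded with no-wash calcium dye. Calcium flux read kinetically for 180 s after compound addition; responses flag agonists.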
D2 antag: antagonizes the human D2 dopamine receptor; 340,000 compounds, 2% hits; HEK293 TREx D2 cells, calcium flux, dopamine EC80; P14416; inhibition, % at 10 µM; in the data active = inhibition above about 30%; inactive = below that, where a call was filed; also: 0% is about no effect
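Antagonism is scored as inhibition of an EC80 dopamine-evoked calcium signal in a force-coupled, tetracycline-inducible HEK293 T-REx D2 line, with compound present 180 s before agonist.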
D2 PAM-1: positively modulates the human D2 dopamine receptor allosterically; potentiation, % at 10 µM; HEK293 T-REx D2, calcium flux, EC20 dopamine potentiation; P14416; 340,000 compounds, 0.34% hits;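 active = potentiation over 3 SD above the plate norm, cut at about 30% in these data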; also: 0% is about no effect
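Cells plated with tetracycline inducer and held overnight at 30 C; calcium dye loaded 30–90 min at room temperature; baseline taken, compound added and read 180 s; EC20 dopamine then added and read 180 s.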
D2 ag-2: activates the human D2 dopamine receptor; P14416; DiscoveRx PathHunter D2 beta-arrestin, luminescence, 90 min; 100% = 57 uM dopamine signal; activation, % (concentration not given with the values); 360,000 compounds, 0.084% hits; AID 624465; in the data active = activation above about 40%
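DiscoveRx PathHunter D2 beta-arrestin cells (2,100/well) attached overnight, then compound-stimulated 90 min at 37 C in HBSS/10 mM HEPES/0.1% Tween-20 buffer; beta-galactosidase complementation read by luminescence after 1 h at ambient temperature. Dopamine 57 uM final (EC100) as control.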
D2 PAM-2: potentiates the human D2 dopamine receptor allosterically | DiscoveRx D2 beta-arrestin cells, luminescence, 90 min; 100% = 57 uM dopamine signal | P14416 | potentiation, % (concentration not given with the values) | 360,000 compounds, 0.23% hits; in the data active = potentiation above about 50%
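D2 cells co-treated with compound plus 50 nM dopamine (EC20) for 90 min at 37 deg C to detect potentiation. Beta-arrestin recruitment was read as enzyme-fragment luminescence after 1 h at ambient temperature. Full response was set by 57 uM dopamine.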
Starred values were filed as active, the others as inactive; . = no result given.

SMILES	D2 ag-1	D2 antag	D2 PAM-1	D2 ag-2	D2 PAM-2
COCCN(Cc1cc2ccc(C)cc2[nH]c1=O)S(=O)(=O)c1ccccc1	-1	5	-1	-3	3
Cc1ccc(C(=O)NNC2=Nc3cccc4cccc2c34)cc1	0	71*	-25	-3	-25
CCN(CC)CCN1C(=O)C(=O)/C(=C(/O)c2ccc(C)cc2)C1c1ccncc1 (stereo not given)	-2	9	-4	.	.
CC(C)Sc1n[nH]c2nc3c(c(=O)n12)C1(CCCC1)Cc1ccccc1-3	0	55*	-5	.	.
C=CCn1c(SCC(=O)N2c3ccccc3Sc3ccccc32)nnc1-c1ccco1	-1	-9	-7	2	-4
O=C(CCN1CCN(S(=O)(=O)c2ccc(Cl)cc2)CC1)Nc1ccc(F)cc1	.	.	11	-1	-8
CC(CN(C)C)CN1c2ccccc2CCc2ccccc21 (stereo not given)	4	73*	-24	-8	-5
C=CCN(CC=C)C(=S)Nc1cc(Cl)ccc1OC	1	4	-3	42*	-19
COc1ccc2c(c1)C=C(CN1CCN(Cc3ccccc3C)C(CCO)C1)CO2 (stereo not given)	-1	58*	-20	4	-25
Cc1cc(C(=O)COC(=O)c2ccc[nH]c2=O)c(C)n1C	1	-15	2	-1	19
COc1ccc(CNC(=O)c2cccc(N3CCCS3(=O)=O)c2)cc1OC	1	.	-3	.	.
O=C(CC(NC(=O)c1ccccc1Cl)c1ccccc1)Nc1ccc2c(c1)OCO2 (stereo not given)	.	.	.	-4	-4
O=C(CN1CCC(n2nnc3cc(F)ccc32)CC1)NNC(=O)c1ccccc1	0	9	16	-3	-19
COc1ccc(C)cc1NC(=O)NC1CCCCCCC1	0	32*	-17	-2	-32
CC(C)CN(C(=O)Cn1nnc(-c2ccc(F)cc2)n1)C1CCS(=O)(=O)C1 (stereo not given)	1	55*	-6	-6	-67
COc1cccc(CCc2nnc(CCC(=O)N(C)C3CC(C)(C)NC(C)(C)C3)o2)c1	1	16	0	-1	-3
c1ccc(OCCNc2nc(NCC3CC3)nc3cc(-c4ccccc4)sc23)cc1	.	.	.	44*	-20
CN(C)CCn1c(N)nc2ccccc21	0	15	-2	-8	-7
CNC(=O)c1cnc2sc(N3CCCCCC3)nn2c1=O	0	.	1	.	.
O=C(NC1CCCCC1)c1ccc2c(c1)OCCO2	-1	5	0	2	2
Cc1cc(C)c(S(=O)(=O)Nn2cnnc2)c(C)c1	1	32*	9	-1	-4
COc1ccc(COCC(O)CN2CCc3ccccc3C2)cc1OC (stereo not given)	.	.	.	-2	-17
CC(C)NC(=O)/C(=N\O)c1ccccc1	0	32*	-1	0	-6
Cc1cccc(N2CCN(S(=O)(=O)c3ccc4c(c3)NC(=O)CO4)CC2)c1C	0	3	1	-3	-4
CC(=O)NC(c1ccccc1)c1nc(-c2cccc(F)c2)cs1 (stereo not given)	.	.	.	-3	-2
SMILES	D2 ag-1	D2 antag	D2 PAM-1	D2 ag-2	D2 PAM-2
O=C(Nc1cccc(Cl)c1)c1nc[nH]c1C(=O)N1CCc2ccccc2C1	-1	56*	-26	-1	-28
COc1ccccc1NC(=O)NC1CCS(=O)(=O)C1 (stereo not given)	1	39*	-5	-4	-4
Cc1ccccc1C(=O)N(Cc1nc(-c2ccc(Cl)cc2)no1)C(C)C	1	.	-7	.	.
Cc1nc(Nc2ccc(S(N)(=O)=O)cc2)oc1C	1	1	49*	-3	10
CN(CC/C=C1/c2ccccc2CSc2ccccc21)CCCO	2	13	-19	-2	-40
O=[N+]([O-])c1ncccc1OCc1ccccc1Br	-1	34*	-11	-4	-5
